# In PubChem BioAssay (NCI):
# Compounds without any hit were thinned out: in the full panel of roughly 83,000, 20% have a hit.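 Negative percent growth values reflect cell death: -40 means 40% of the cells present at the start died, and -100 means all died.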 Unmarked numbers belong to inactive results. Activity calls are given as the source filed them. How the source made its calls: active means growth percent below 10; inactive means the rest.
# System: HL-60(TB) leukemia
# Assay: NCI-60 one-dose screen, 48 h (100 = growth as untreated, 0 = no growth, -100 = all killed)
# Conditions: 10 µM unless noted
row,Compound,growth
1,CCc1ccccc1NC(=O)c1sc2nc3c(cc2c1N)C(=O)CCC3,-10.3% (active)
2,Cc1ccc(Nc2nccc(N(C)c3ccc4c(C)n(C)nc4c3)n2)cc1S(N)(=O)=O,5.08% (active)
3,CC(=O)Oc1ccccc1C(=O)Nc1ncc([N+](=O)[O-])s1,-43.8% (active)
4,COc1cc(C(=O)/C=C/c2cccnc2Nc2ccc(Cl)cc2)cc(OC)c1OC,-27.2% (active)
5,COc1cc2c(cc1OC)C(=O)/C(=C/c1cccc(OCC(=O)c3ccccc3)c1)C2,89.8%
6,CN1C(=C2C(=O)OC(C)(C)OC2=O)CCC1C(=O)NCc1ccc(Cl)cc1Cl (stereo unspecified),83.7%
